The supplement of paper PMC8728848
Shown is part of a subset that was picked to be rich in the strongest signals.

Columns and labels:
Assay in all cases: glycan array binding signal (z-score within array); higher = stronger binding
Conditions in all cases: glycan notation: IUPAC condensed, linker removed
[1] = molecular target: Fuc(a1-2)Gal(b1-4)GlcNAc(b1-6)GalNAc
How it was run: (§1)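 Glycan array data were curated from 3228 arrays in the Consortium for Functional Glycomics database and kept only where the protein sequence was available. Glycan names were converted to IUPAC-condensed notation, and columns mapping to the same glycan were averaged. The binding signal is a within-array Z-score, averaged across arrays of the same protein sequence at different concentrations or buffers and across linkers. Negative Z-scores can be read as non-binding.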

[2] = molecular target: Fuc(a1-2)[Gal(a1-3)]Gal(b1-4)GlcNAc(b1-3)GalNAc
How it was run: as §1

[3] = molecular target: Fuc(a1-2)[GalNAc(a1-3)]Gal(b1-4)GlcNAc(b1-6)GalNAc
How it was run: as §1

[4] = molecular target: Fuc(a1-2)[GalNAc(b1-3)]Gal
How it was run: as §1

[5] = molecular target: Fuc(a1-3)[GalNAc(b1-4)]GlcNAc6S
How it was run: as §1

Gal(a1-3)Gal(b1-4)GlcNAc = molecular target: Gal(a1-3)Gal(b1-4)GlcNAc
How it was run: as §1

[6] = molecular target: Gal(a1-3)Gal(b1-4)GlcNAc(b1-6)GalNAc
How it was run: as §1

[7] = molecular target: Gal(b1-3)GlcNAc(b1-3)Gal(b1-4)[Fuc(a1-3)]GlcNAc(b1-6)[Gal(b1-3)GlcNAc(b1-3)]Gal(b1-4)Glc
How it was run: as §1

[8] = molecular target: Gal(b1-4)GlcNAc(b1-3)Gal(b1-3)GalNAc
How it was run: as §1

[9] = molecular target: Gal(b1-4)GlcNAc(b1-3)Gal(b1-4)GlcNAc(b1-3)Gal(b1-4)GlcNAc(b1-3)Gal(b1-4)GlcNAc(b1-2)Man(a1-3)[Gal(b1-4)GlcNAc(b1-3)Gal(b1-4)GlcNAc(b1-3)Gal(b1-4)GlcNAc(b1-3)Gal(b1-4)GlcNAc(b1-2)Man(a1-6)]Man(b1-4)GlcNAc(b1-4)[Fuc(a1-6)]GlcNAc
How it was run: as §1

[10] = molecular target: Gal(b1-4)GlcNAc(b1-3)Gal(b1-4)GlcNAc(b1-3)Gal(b1-4)GlcNAc(b1-3)Gal(b1-4)GlcNAc(b1-3)Gal(b1-4)GlcNAc(b1-3)Gal(b1-4)GlcNAc(b1-2)Man(a1-3)[Gal(b1-4)GlcNAc(b1-3)Gal(b1-4)GlcNAc(b1-3)Gal(b1-4)GlcNAc(b1-3)Gal(b1-4)GlcNAc(b1-3)Gal(b1-4)GlcNAc(b1-3)Gal(b1-4)GlcNAc(b1-2)Man(a1-6)]Man(b1-4)GlcNAc(b1-4)GlcNAc
How it was run: as §1

[11] = molecular target: Gal(b1-4)GlcNAc(b1-3)Gal(b1-4)[Fuc(a1-3)]GlcNAc(b1-3)Gal(b1-4)[Fuc(a1-3)]GlcNAc
How it was run: as §1

[12] = molecular target: Gal(b1-4)GlcNAc(b1-3)[Gal(b1-4)GlcNAc(b1-6)]Gal(b1-4)GlcNAc
How it was run: as §1

[13] = molecular target: Gal3S(b1-4)[Fuc(a1-3)]Glc6S
How it was run: as §1

[14] = molecular target: Gal3S(b1-4)[Fuc(a1-3)]GlcNAc6S
How it was run: as §1

GalNAc(a1-3)Gal = molecular target: GalNAc(a1-3)Gal
How it was run: as §1

GalNAc(b1-3)Gal = molecular target: GalNAc(b1-3)Gal
How it was run: as §1

[15] = molecular target: GalNAc(b1-3)Gal(a1-4)Gal(b1-4)GlcNAc(b1-3)Gal(b1-4)Glc
How it was run: as §1

[16] = molecular target: GalNAc(b1-3)Gal(a1-6)Gal(b1-4)Glc
How it was run: as §1

GalNAc(b1-4)GlcNAc6S = molecular target: GalNAc(b1-4)GlcNAc6S
How it was run: as §1

GalNAc4S6S(b1-4)GlcNAc = molecular target: GalNAc4S6S(b1-4)GlcNAc
How it was run: as §1

[17] = molecular target: Glc(a1-6)Glc(a1-6)Glc(a1-6)Glc
How it was run: as §1

[18] = molecular target: GlcNAc(a1-4)Gal(b1-4)GlcNAc(b1-3)Gal(b1-4)Glc
How it was run: as §1

[19] = molecular target: GlcNAc(b1-3)Gal(b1-4)GlcNAc(b1-3)Gal(b1-4)GlcNAc(b1-3)Gal(b1-4)GlcNAc(b1-3)Gal(b1-4)GlcNAc(b1-2)[GlcNAc(b1-3)Gal(b1-4)GlcNAc(b1-3)Gal(b1-4)GlcNAc(b1-3)Gal(b1-4)GlcNAc(b1-3)Gal(b1-4)GlcNAc(b1-6)]Man(a1-6)[GlcNAc(b1-3)Gal(b1-4)GlcNAc(b1-3)Gal(b1-4)GlcNAc(b1-3)Gal(b1-4)GlcNAc(b1-3)Gal(b1-4)GlcNAc(b1-2)Man(a1-3)]Man(b1-4)GlcNAc(b1-4)[Fuc(a1-6)]GlcNAc
How it was run: as §1

[20] = molecular target: GlcNAc(b1-3)Gal(b1-4)GlcNAc(b1-6)[GlcNAc(b1-3)Gal(b1-3)]GalNAc
How it was run: as §1

GlcNAc(b1-3)GalNAc = molecular target: GlcNAc(b1-3)GalNAc
How it was run: as §1

[21] = molecular target: GlcNAc(b1-3)[GlcNAc(b1-6)]GalNAc
How it was run: as §1

GlcNAc(b1-6)GalNAc = molecular target: GlcNAc(b1-6)GalNAc
How it was run: as §1

[22] = molecular target: Kdn(a2-3)Gal(b1-4)[Fuc(a1-3)]GlcNAc
How it was run: as §1

Man(a1-6)Man = molecular target: Man(a1-6)Man
How it was run: as §1

B1: Cohesin-hDCIR (Homo sapiens) (protein)
chain: LDDLDAVRIKVDTVNAKPGDTVRIPVRFSGIPSKGIANCDFVYSYDPNVLEIIEIEPGDIIVDPNPDKSFDTAVYPDRKIIVFLFAEDSGTGAYAITKDGVFATIVAKVKEGAPNGLSVIKFVEVGGFANNDLVEQKTQFFDGGANVGDTTEPATPTTPVTTPTTTDDLDAASQKYSQLLEKKTTKELVHTTLECVKKNMPVEETAWSCCPKNWKSFSSNCYFISTESASWQDSEKDCARMEAHLLVINTQEEQDFIFQNLQEESAYFVGLSDPEGQRHWQWVDQTPYNESSTFWHPREPSDPNERCVVLNFRKSPKRWGWNDVNCLGPQRSVCEMMKIHLHHHHHH
glycan array binding signal (z-score) [1]: 5.99
glycan array binding signal (z-score) [2]: -0.635
glycan array binding signal (z-score) [3]: 5.33
glycan array binding signal (z-score) [4]: 3.31
glycan array binding signal (z-score) [5]: 0.081
glycan array binding signal (z-score) (Gal(a1-3)Gal(b1-4)GlcNAc): -0.455
glycan array binding signal (z-score) [6]: 5.08
glycan array binding signal (z-score) [7]: -0.655
glycan array binding signal (z-score) [8]: -0.458
glycan array binding signal (z-score) [9]: 2.82
glycan array binding signal (z-score) [10]: -0.417
glycan array binding signal (z-score) [11]: -0.584
glycan array binding signal (z-score) [12]: -0.335
glycan array binding signal (z-score) [13]: -0.343
glycan array binding signal (z-score) [14]: 3.25
glycan array binding signal (z-score) (GalNAc(a1-3)Gal): 1.17
glycan array binding signal (z-score) (GalNAc(b1-3)Gal): 3.75
glycan array binding signal (z-score) [15]: 4.3
glycan array binding signal (z-score) [16]: 5.47
glycan array binding signal (z-score) (GalNAc(b1-4)GlcNAc6S): 0.86
glycan array binding signal (z-score) (GalNAc4S6S(b1-4)GlcNAc): -0.659
glycan array binding signal (z-score) [17]: -0.038
glycan array binding signal (z-score) [18]: -0.696
glycan array binding signal (z-score) [19]: -0.597
glycan array binding signal (z-score) [20]: -0.546
glycan array binding signal (z-score) (GlcNAc(b1-3)GalNAc): -0.415
glycan array binding signal (z-score) [21]: -0.401
glycan array binding signal (z-score) (GlcNAc(b1-6)GalNAc): 4.02
glycan array binding signal (z-score) [22]: -0.218
glycan array binding signal (z-score) (Man(a1-6)Man): 3.2
